Results: PubChem BioAssay (NCI)
About 79,000 compounds went through this panel and 15% of them were active in at least one assay; those are over-represented in the sample as a whole. Cut-off read from the data, not from the text of the source: active = growth inhibition above about 70%; inactive = the rest.

Assays:
[1] = NCI Yeast Anticancer Drug Screen. Data for the rad50 strain (AID 155);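 note: 0% = growth of vehicle-only cultures of the same strain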; conditions: S. cerevisiae rad50 strain growth inhibition; at 50.0 µM; active compounds read high
Method in brief: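 Compounds were tested on a yeast strain with an engineered DNA damage repair alteration; the reported value is growth inhibition normalised to vehicle treatment.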

[2] = NCI Yeast Anticancer Drug Screen. Data for the mec2-1 strain (AID 157); conditions: S. cerevisiae mec2-1 strain, at 50.0 µM, active compounds read high
Method in brief: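 Readout is yeast growth inhibition, normalised to vehicle-treated controls, in the mec2-1 strain exposed to compound.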

[3] = NCI Yeast Anticancer Drug Screen. Data for the sgs1 mgt1 strain (AID 161);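 note: 0% = growth of cultures given vehicle only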; conditions: S. cerevisiae sgs1 mgt1 strain, at 50.0 µM, active compounds read high
Method in brief: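 Growth of a repair-deficient yeast mutant was monitored after compound treatment and expressed as inhibition relative to vehicle-treated cultures.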

[4] = NCI Yeast Anticancer Drug Screen. Data for the cln2 rad14 strain (AID 165);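 note: 0% = growth equal to vehicle treated cultures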; conditions: S. cerevisiae cln2 rad14 strain, at 50.0 µM, active compounds read high
Method in brief: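 Relative to vehicle controls, growth inhibition of compound-treated cln2 rad14 yeast was recorded.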

[5] = NCI Yeast Anticancer Drug Screen. Data for the bub3 strain (AID 167); conditions: S. cerevisiae bub3 mutant strain, at 50.0 µM, active compounds read high
Method in brief: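 Growth of a checkpoint-deficient yeast mutant is measured after compound exposure. Values represent inhibition relative to vehicle.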

[6] = NCI Yeast Anticancer Drug Screen. Data for the mlh1 rad18 strain (AID 175); conditions: S. cerevisiae mlh1 rad18 strain growth inhibition; at 50.0 µM; active compounds read high
Method in brief: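 Test agents were incubated with a yeast strain of defined genotype (DNA damage repair defect). Inhibition of growth was derived by comparison with vehicle-exposed cultures.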

Measured: growth inhibition

CCC(C)(CC(=O)O)CC(=O)O
inactive: [1] -13.9% | [2] 7.45% | [3] -15.7% | [4] 0.85% | [5] 2.7% | [6] 5.3%

COc1ccc2[nH]c(C(F)(F)F)cc(=O)c2c1
inactive: [1] 9.4% | [2] 11.7% | [3] 5.2% | [4] -7.95% | [5] 4.65% | [6] 14.8%

CC(=O)OC1CC(n2cc(C)c(=O)[nH]c2=O)OC1COP(=O)(N1CC1)N1CC1 (stereo not drawn)
inactive: [1] -9.25% | [2] -1.25% | [3] -2.8% | [4] -6.1% | [5] -22.6% | [6] -3.95%

c1ccc(C2=C(c3ccccc3)C2c2ccccc2)cc1
inactive: [1] 10.8% | [2] -8.95% | [3] -4.5% | [4] -21.1% | [5] -2.15% | [6] 7.15%

NC(=O)c1ccccc1OCC(=O)O
inactive: [1] 6.65% | [2] -1.2% | [3] 4.2% | [4] 15.8% | [5] -6.45% | [6] 19.1%

CCOc1ccc(N2C(=O)NC3(c4ccccc4)N(C)C(=O)N(C)C23c2ccccc2)cc1 (stereo not drawn)
inactive: [1] -2.7% | [2] -7.95% | [3] 13.8% | [4] 1.3% | [5] 17.1% | [6] -16.8%

COC1CC(NC(C)=O)C(OC(C)=O)C(CN=[N+]=[N-])O1 (stereo not drawn)
inactive: [1] 5.1% | [2] 9.3% | [3] 8% | [4] -11.4% | [5] -10.2% | [6] 6.4%

Nc1ccc(N=Nc2ccncc2)c2ccccc12
inactive: [1] 31.7% | [2] 22.5% | [3] 4.1% | [4] -15.1% | [5] 28% | [6] 19.7%

COc1ccc(/C=C2/C(=O)N=C(NC(C)=O)N2C)cc1OC
inactive: [1] -13.8% | [2] -14.2% | [3] -13.7% | [4] -2.1% | [5] 4.7% | [6] 4.55%

CCOC(C#CC(=O)C(C)C)OCC
inactive: [1] -17.2% | [2] 3.15% | [3] 0.85% | [4] 2.25% | [5] 27.4% | [6] 19.4%

CCCCCCCCC(Br)C(Br)CCCCCCCC(=O)NCCCOC (stereo not drawn)
inactive: [1] -2.45% | [2] -13.5% | [3] 1.95% | [4] -33.1% | [5] 1.95% | [6] 18.3%

Cn1c2ccccc2c2c3c(ccc21)C(=O)c1ccccc1C3=O
inactive: [1] 6.85% | [2] -3.9% | [3] 7.15% | [4] -62.6% | [5] 8.2% | [6] -2.5%

CC1=CC(C)=C(C#N)C2=S=C(c3ccccc3)C(=O)N12
inactive: [1] 6% | [2] 14.8% | [3] 22.5% | [4] 29.1% | [5] 19.9% | [6] 22.1%

CCOC(=O)c1cc(C)nc(Cl)c1C#N
inactive: [1] 6.3% | [2] 12.8% | [3] 7.9% | [4] 13.7% | [5] 21.1% | [6] 12.4%

Clc1ccc(-c2nnc(-c3ccc4ccccc4c3)o2)cc1
inactive: [1] -43% | [2] -60.8% | [3] -22.2% | [4] 3.1% | [5] -47.5% | [6] -25.4%

COc1ccc2nccc(NCCCN3CCN(CCCNc4ccnc5ccc(OC)cc45)CC3)c2c1
inactive: [1] 15.8% | [2] 1% | [3] 32.8% | [4] -6.2% | [5] 48.5% | [6] -26.9%

COC(=O)C1=C(O)C(C(=O)OC)[C@@]2(O)[C@@H](C(=O)OC)CC[C@@H]1[C@@H]2C(=O)OC (stereo partly drawn)
inactive: [1] -1.45% | [2] -9.1% | [3] -13.8% | [4] 3% | [5] -3.5% | [6] 8.95%

CCCCCCCCCC(=O)N/N=C\c1cccc2ccccc12
inactive: [1] 0.15% | [2] 17.9% | [3] 1.2% | [4] -14.1% | [5] 24.6% | [6] 16.9%

CCCCCCC(=O)C(N)Cc1ccccc1 (stereo not drawn)
inactive: [1] 0.45% | [2] -27.1% | [3] 3.7% | [4] 8.2% | [5] -1.1% | [6] 20%

C=CCSc1ncnc2c1c(C#N)cn2C1OC(CO)C(O)C1O (stereo not drawn)
inactive: [1] 22% | [2] -21.2% | [3] -16.9% | [4] 17.5% | [5] 7.25% | [6] 28.4%

C=C1C(O)CC2C(O)C3(C)CCC(C)(C)C3C12O (stereo not drawn)
inactive: [1] 3.55% | [2] 1.2% | [3] 12.2% | [4] 15.3% | [5] -0.25% | [6] 11.7%

CN(C)c1ccccc1CN1CCCN(Cc2ccccc2N(C)C)C1c1ccncc1
inactive: [1] -16.3% | [2] -10.1% | [3] -12.3% | [4] -0.25% | [5] -16.2% | [6] -1.55%

c1ccc(C23c4ccccc4C2c2ccccc23)cc1 (stereo not drawn)
inactive: [1] 14.3% | [2] 11.9% | [3] 22.2% | [4] 10.2% | [5] 18.3% | [6] 13.9%

CC(C)(C)/[N+]([O-])=C/C(c1ccccc1)C(/C=[N+](/[O-])C(C)(C)C)c1ccccc1 (stereo not drawn)
inactive: [1] -3.5% | [2] -4.5% | [3] -15.3% | [4] 3.85% | [5] -2.1% | [6] -18.6%

O=C(NCc1ccc([N+](=O)[O-])cc1)c1ccccc1
inactive: [1] 4.15% | [2] 4.45% | [3] -6.4% | [4] 10.1% | [5] 0.85% | [6] 6.7%

CC1CN=C(c2ccccc2)C(c2ccccc2)=N1 (stereo not drawn)
inactive: [1] -24.2% | [2] 1.3% | [3] -6.4% | [4] -6.15% | [5] -12.5% | [6] -22.3%

COc1ccccc1N1C(Cl)C(=O)C1c1c[nH]c2ccccc12 (stereo not drawn)
inactive: [1] 26.9% | [2] -40.3% | [3] -28.7% | [4] 4.4% | [5] -26.6% | [6] -34.9%

C1CCCCC/C2=C(\CCCC1)CSCCCS2
inactive: [1] -25.8% | [2] -19.9% | [3] -16.1% | [4] -14.6% | [5] 0.55% | [6] -36.5%

Cc1ccc2cc(CCCC(=O)O)ccc2c1
inactive: [1] 43.4% | [2] 25.8% | [3] 38.7% | [4] 31.6% | [5] 40.9% | [6] 24.9%

Cc1c[nH]c2nc(C)n(-c3ccc(F)cc3)c(=N)c12
inactive: [1] 4.1% | [2] 2.4% | [3] -9.05% | [4] -14.6% | [5] 5.3% | [6] 5.3%

COc1cc(OC)cc(C2OC3=C(Nc4ccccc4N3)C2=O)c1 (stereo not drawn)
inactive: [1] 12.8% | [2] 16.1% | [3] 23.2% | [4] 19.4% | [5] 19.4% | [6] 28.1%

Nc1ccc(Cl)cc1Br
inactive: [1] 6.35% | [2] 22.4% | [3] -6.5% | [4] 5.5% | [5] -7.05% | [6] 8.6%

O=C(CCBr)OCCC1CCCCC1
inactive: [1] -1.95% | [2] -2.45% | [3] -0.8% | [4] -16.1% | [5] -7.05% | [6] 5.6%

COCC1(c2ccccc2)C(=O)N(C)C(=O)N1C (stereo not drawn)
inactive: [1] -7.6% | [2] 2.5% | [3] -6.25% | [4] -6.3% | [5] -9.85% | [6] 5.25%

O=C1CCCC1CN1CCCCC1 (stereo not drawn)
inactive: [1] 3.25% | [2] -31.8% | [3] -13.7% | [4] 8.5% | [5] 22.1% | [6] -7.25%

CCC(CC)(CO)CO
inactive: [1] 8.75% | [2] -5.75% | [3] -4.3% | [4] 16.1% | [5] -0.55% | [6] -1.55%

C=CC1CCC[N+]1(CC(=O)OCC)Cc1ccccc1 (stereo not drawn)
inactive: [1] -15.2% | [2] -13.9% | [3] -25.2% | [4] 3.7% | [5] -2.15% | [6] -10.8%

CC(c1ccc([N+](=O)[O-])cc1)n1cnc2c(N(CCO)CCO)ncnc21 (stereo not drawn)
inactive: [1] 6.3% | [2] -1.15% | [3] -13.7% | [4] -3.7% | [5] -12.2% | [6] -0.5%
